Test results: the supplement of paper PMC4962491
Where a name gives a salt, the structure may show the parent alone. ± gives the standard deviation of the averaged measurements. The full ranking holds about 1,600 compounds; the median of “mitochondrial oxygen consumption rate normalised to cell number, Z score over the library” is about 0.065, and the lowest 2% start at about -2.2. The full list was thinned out, with the lowest values kept by preference.

system: FaDu; experiment: mitochondrial oxygen consumption rate normalised to cell number, Z score over the library; higher = higher oxygen consumption (negative = OCR reduction); details: treatment time 24 h; assay medium: 5 mM galactose, 5 mM pyruvate, 4 mM glutamine; 10 µM
Protocol: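 Primary screen: FaDu cells were incubated 24 h with Pharmakon 1600 / TDI oncology set compounds at 2 or 10 uM. Mitochondrial-specific OCR (basal minus 2 uM antimycin A) was measured on a Seahorse XF96 in assay medium with 5 mM galactose, 5 mM pyruvate and 4 mM glutamine, then corrected for Hoechst cell number and expressed as a Z score […]. Compounds that cut cell number by >66% were excluded. Two repeats.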

Compound	mitochondrial oxygen consumption rate normalised
CN[C@H]1CC[C@@H](c2ccc(Cl)c(Cl)c2)c2ccccc21	-0.618 ± 0.057
OC[C@H]1O[C@@H](n2cnc3c2N=CNC[C@H]3O)C[C@@H]1O [Pentostatin]	0.38 ± 0.31
C[C@@H]1O[C@@H]1P(=O)(O)O	0.794 ± 0.12
C=CCNC(N)=S	0.218 ± 1.4
Oc1c(Br)cc(Br)c2cccnc12	-1.77 ± 0.19
CCOc1ccc2nc3cc(N)ccc3c(N)c2c1	-3.35 ± 0.25
CCOc1ccc2nc(S(N)(=O)=O)sc2c1	-0.459 ± 0.36
CN(Cc1cc(Br)cc(Br)c1N)C1CCCCC1	0.728 ± 0.24
NNCCc1ccccc1	-0.3 ± 0.16
CO[C@H]1/C=C/O[C@@]2(C)Oc3c(C)c(O)c4c(O)c(c5c(nc6cc(C)ccn65)c4c3C2=O)NC(=O)/C(C)=C\C=C\[C@H](C)[C@H](O)[C@@H](C)[C@@H](O)[C@@H](C)[C@H](OC(C)=O)[C@@H]1C	0.795 ± 0.38
Cc1ccc(Nc2nccc(N(C)c3ccc4c(C)n(C)nc4c3)n2)cc1S(N)(=O)=O [Pazopanib HCl]	-0.379 ± 0.45
OCC(S)CS (stereo not given)	-0.239 ± 0.68
CCCCOc1ccc(C(=O)CCN2CCCCC2)cc1	-0.0802 ± 0.69
N=C(N)c1ccc(N=NNc2ccc(C(=N)N)cc2)cc1	-0.185 ± 0.46
N=C(N)c1ccc(OCCCCCOc2ccc(C(=N)N)cc2)cc1	-3.01 ± 0.078
CC1CCN(CCCC(=O)c2ccc(F)cc2)CC1	-0.602 ± 0.36
CCCCC/C=C/CCC(=O)N[C@H]1[C@H](Oc2c3cc4cc2Oc2ccc(cc2Cl)[C@@H](O[C@@H]2O[C@H](CO)[C@@H](O)[C@H](O)[C@H]2NC(C)=O)[C@@H]2NC(=O)[C@H](NC(=O)[C@@H]4NC(=O)[C@H]4NC(=O)C(Cc5ccc(c(Cl)c5)O3)NC(=O)[C@H](N)c3ccc(O)c(c3)Oc3cc(O)cc4c3)c3ccc(O)c(c3)-c3c(OC4O[C@H](CO)[C@@H](O)[C@H](O)[C@@H]4O)cc(O)cc3[C@@H](C(=O)O)NC2=O)O[C@H](CO)[C@@H](O)[C@@H]1O (stereo not given in full) [TEICOPLANIN [A(2-1) shown]]	1.41 ± 0.64
COCCCOc1cc(C[C@@H](C[C@H](N)[C@@H](O)C[C@H](C(=O)NCC(C)(C)C(N)=O)C(C)C)C(C)C)ccc1OC	0.624 ± 0.066
Nc1ncnc2c1ncn2[C@@H]1O[C@H](CO)[C@@H](O)[C@@H]1O	0.868 ± 0.46
Cc1ccccc1N1C(=O)c2cc(S(N)(=O)=O)c(Cl)cc2NC1C (stereo not given)	0.24 ± 0.2

Compound	mitochondrial oxygen consumption rate normalised
CCCSc1ccc2[nH]c(NC(=O)OC)nc2c1	0.883 ± 0.12
O=C1c2c(O)cc(CO)cc2C(OC2OC(CO)C(O)C(O)C2O)c2cccc(OC3OC(CO)C(O)C(O)C3O)c21 (stereo not given) [CASANTHRANOL [cascaroside A shown]]	-0.942 ± 0.28
C[C@H](Cn1cnc2c(N)ncnc21)OCP(=O)(O)O	0.449 ± 0.26
CCC1=C(C)CN(C(=O)NCCc2ccc(S(=O)(=O)NC(=O)N[C@H]3CC[C@H](C)CC3)cc2)C1=O	0.0168 ± 0.78
Cc1c(-c2cnccn2)ssc1=S	-0.416 ± 0.25
Cc1nccnc1N1CCCCC1	0.47 ± 0.26
CC(=O)NC(Cc1ccccc1)C(=O)O (stereo not given)	0.121 ± 0.33
C[Se]CC[C@H](N)C(=O)O	0.623 ± 0.23
CC(=O)OCC(=O)[C@@]1(O)[C@H](OC(C)=O)C[C@H]2[C@@H]3CCC4=CC(=O)C=C[C@]4(C)[C@@]3(F)[C@@H](O)C[C@@]21C	0.894 ± 0.33
CS(=O)(=O)CCNCc1ccc(-c2ccc3ncnc(Nc4ccc(OCc5cccc(F)c5)c(Cl)c4)c3c2)o1 [Lapatinib Ditosylate]	-0.0282 ± 1.2
O.O.O.O.O=C([O-])CC(O)(CC(=O)[O-])C(=O)[O-].[Li+].[Li+].[Li+]	-0.228 ± 1.6
CC1(C)[C@H](C(=O)O)N2C(=O)C[C@H]2S1(=O)=O	0.32 ± 0.83
CCCCCCc1ccc(O)cc1O.Nc1c2ccccc2nc2ccccc12	-2.93 ± 0.2
Nc1c2c(nc3ccccc13)CCCC2	1.05 ± 0.93
CCCCCCc1ccc(O)cc1O	0.48 ± 0.24
O=C(O)c1cc(-c2ccccc2)nc2ccccc12	0.349 ± 0.05
Oc1c(Cl)cc(Cl)cc1Sc1cc(Cl)cc(Cl)c1O	6.804 ± 0.06
Oc1c(Cl)cc(Cl)c(Cl)c1Cc1c(O)c(Cl)cc(Cl)c1Cl	-6.031 ± 0.028
O=C(Nc1cc(Cl)cc(Cl)c1O)c1c(O)c(Cl)cc(Cl)c1Cl	1.06 ± 0.89
O=C(NCc1ccccc1)OCCO	1.42 ± 0.86

Compound	mitochondrial oxygen consumption rate normalised
CCCCC(CC)COc1ccc(-c2nc(-c3ccc(OC)cc3)nc(-c3ccc(OCC(CC)CCCC)cc3O)n2)c(O)c1 (stereo not given)	0.282 ± 0.45
Cc1ccccc1OCC(O)CO (stereo not given)	-0.432 ± 0.61
O=C1C(O)=C(O)C(=O)C(O)=C1O	0.611 ± 0.72
Cc1oc(=O)oc1CN1CCN(c2cc3c(cc2F)c(=O)c(C(=O)O)c2n3C(C)S2)CC1 (stereo not given)	0.0314 ± 0.4
NC(=O)CCCCC1CCSS1 (stereo not given)	1.43 ± 0.3
CCN[C@@H]1C[C@H](N)[C@@H](O[C@H]2OC(CN)=CC[C@H]2N)[C@H](O)[C@H]1O[C@H]1OC[C@](C)(O)[C@H](NC)[C@H]1O	1.16 ± 0.38
O=C1/C(=C/c2cccs2)CCC/C1=C\c1cccs1	0.0645 ± 0.73
CC(C)n1c(/C=C/C(O)CC(O)CC(=O)O)c(-c2ccc(F)cc2)c2ccccc21 (stereo not given)	-1.03 ± 0.072
CC(=O)[C@@]1(O)CC[C@H]2[C@@H]3C=C(Cl)C4=CC(=O)[C@@H]5C[C@@H]5[C@]4(C)[C@H]3CC[C@@]21C	-0.129 ± 1.6
Cc1cc(/C=C/c2ccc3cc(N(C)C)ccc3[n+]2C)c(C)n1-c1ccccc1	-5.57 ± 0.19
COc1cc2/c(=N/c3ccc(Br)cc3F)nc[nH]c2cc1OCC1CCN(C)CC1 [vandetanib]	0.909 ± 1.7
CCN(CC)C(=O)c1cccnc1	-0.362 ± 0.74
OCc1ccccc1O[C@@H]1O[C@H](CO)[C@@H](O)[C@H](O)[C@H]1O	0.956 ± 0.64
O=C(c1ccc(OCCN2CCCCC2)cc1)c1c(-c2ccc(O)cc2)sc2cc(O)ccc12	-0.0851 ± 0.4
O=C(c1ccc(OCCN2CCCCC2)cc1)c1c(-c2ccc(O)cc2)sc2cc(O)ccc12 [Raloxifene HCl]	-0.567 ± 1.1
COc1ccc(-n2nc(CCC(=O)N(C)O)cc2-c2ccc(Cl)cc2)cc1	-0.88 ± 0.44
FC(F)(Cl)C(F)(F)Cl	0.262 ± 0.59
CC12CCC(CC1=O)C2(C)C (stereo not given)	0.477 ± 0.051
C/C(=C\c1csc(C)n1)[C@@H]1C[C@@H]2O[C@]2(C)CCC[C@H](C)[C@H](O)[C@@H](C)C(=O)C(C)(C)[C@@H](O)CC(=O)N1 [Ixabepilone]	-0.637 ± 0.14
OC[C@H]1O[C@@H](O[C@@H]2[C@@H](CO)OC(O)(CO)[C@H]2O)[C@H](O)[C@@H](O)[C@H]1O (mixture of isomers)	1.09 ± 0.68
